Among the test systems are SR leukemia; RPMI-8226 leukemia; OVCAR-8 ovarian; OVCAR-5 ovarian; OVCAR-4 ovarian; SK-OV-3 ovarian; IGROV1 ovarian; OVCAR-3 ovarian; HS 578T breast; NCI/ADR-RES ovarian; T-47D breast; BT-549 breast; MDA-MB-435 melanoma; SW-620 colon; MCF7 breast; HCT-116 colon; HCC-2998 colon; KM12 colon; MDA-MB-468 breast.
What all share (assay): NCI-60 one-dose screen, 48 h (100 = growth as untreated, 0 = no growth, -100 = all killed)
Common to all, as to conditions: 10 µM unless noted

Experimental findings from PubChem BioAssay (NCI) are described below.

About 83,000 compounds went through this panel and 20% of them were active in at least one assay; those are over-represented in the sample as a whole.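 The test compound was applied at a single concentration to cells in 96-well plates for 48 hours, and percent growth was recorded.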 Values without a mark were called inactive. The source made the active and inactive calls. Rule for the calls: active = growth percent below 10; inactive = the rest.

In the case of `N#C/C(=C1/C(=O)Nc2ccccc21)c1nnc(NC(=O)c2ccc(-n3c(=O)[nH]c4ccccc4c3=O)cc2)s1`, the growth was 17% in the assay with SR leukemia; 11.5% with RPMI-8226 leukemia; 40.2% with OVCAR-8 ovarian; 63.5% in the assay with OVCAR-5 ovarian; 31.2% in the assay with OVCAR-4 ovarian; 75.1% with SK-OV-3 ovarian. For the same compound, the growth was 38.7% with IGROV1 ovarian; 25.6% with OVCAR-3 ovarian; 55.6% with HS 578T breast; 22.9% in the assay on NCI/ADR-RES ovarian; 6.13% (active) in the assay with T-47D breast; 12.1% with BT-549 breast. The growth was -85.5% (active) with MDA-MB-435 melanoma; 65.4% in the assay with SW-620 colon; 7.69% (active) in the assay on MCF7 breast; 22.8% with HCT-116 colon; 32.5% in the assay on HCC-2998 colon; 21.4% in the assay with KM12 colon. Moreover, the growth in the assay with MDA-MB-468 breast is 12.9%.
As to `Cc1oc(-c2ccccc2)nc1CN[C@@H]1C[C@@H]2C[C@H]([C@H]1C)C2(C)C`, the growth in the assay with SR leukemia was -6.32% (active); in the assay on RPMI-8226 leukemia it was -3.45% (active); in the assay on OVCAR-8 ovarian, 82.6%; in the assay with OVCAR-5 ovarian it was 30.7%; in the assay on OVCAR-4 ovarian, 74.5%; in the assay with SK-OV-3 ovarian, 73.5%. The growth in the assay on IGROV1 ovarian was 37.6%; in the assay on OVCAR-3 ovarian, 84.4%; with HS 578T breast, 69.2%; in the assay on NCI/ADR-RES ovarian, -38.1% (active); in the assay with T-47D breast, 0.388% (active); in the assay on BT-549 breast it was 39.3%. Further, the growth with MDA-MB-435 melanoma is 71.3%; in the assay on SW-620 colon, 22.8%; with MCF7 breast, -4.81% (active); with HCT-116 colon it was 9.06% (active); with HCC-2998 colon, -75.6% (active); in the assay on KM12 colon it was 64.3%. The growth in the assay on MDA-MB-468 breast is -83.7% (active).
On to `COc1ccc2nc(NC(=O)c3ccc(N(C)C)cc3)sc2c1`, for which the growth was 42.5% with SR leukemia; 31.9% with RPMI-8226 leukemia; 75.7% with OVCAR-8 ovarian; 93% with OVCAR-5 ovarian; 75% in the assay with OVCAR-4 ovarian; 111% with SK-OV-3 ovarian. For the same compound, the growth is 99.5% with IGROV1 ovarian; 94.5% in the assay on OVCAR-3 ovarian; 95.9% with HS 578T breast; 52.9% with NCI/ADR-RES ovarian; 69% with T-47D breast; 58.7% in the assay with BT-549 breast. Moreover, the growth in the assay with MDA-MB-435 melanoma is 79.8%; in the assay on SW-620 colon, 91.8%; in the assay on MCF7 breast, 44.7%; in the assay with HCT-116 colon, 79.8%; in the assay with HCC-2998 colon, 98.2%; with KM12 colon, 57.8%. Besides, in the assay with MDA-MB-468 breast, the growth is 41.1%.
Consider `C=CCSc1nnc(-c2ccc(-c3nc4ccccc4[nH]3)cc2)o1`, for which the growth with SR leukemia is 81%; with RPMI-8226 leukemia it was 34.9%; in the assay on OVCAR-8 ovarian it was 55.9%; in the assay on OVCAR-5 ovarian, 105%; in the assay with OVCAR-4 ovarian, 46.1%; in the assay on SK-OV-3 ovarian it was 96.1%. For the same compound, the growth with IGROV1 ovarian is 101%; in the assay on OVCAR-3 ovarian it was 91.5%; with HS 578T breast, 79%; in the assay with NCI/ADR-RES ovarian, 61.1%; with T-47D breast, 4.02% (active); in the assay with BT-549 breast, 83.5%. Also, the growth in the assay on MDA-MB-435 melanoma is 79%; in the assay on SW-620 colon, 101%; with MCF7 breast, 72.6%; in the assay on HCT-116 colon, 74.9%; in the assay on HCC-2998 colon, 97.9%; in the assay on KM12 colon, 82%. The growth in the assay on MDA-MB-468 breast was 69.3%.
For the compound `C/C(=N/O)c1ccc(NC(=O)CSc2nnc(-c3ccc4nc(-c5ccc(Cl)cc5)[nH]c4c3)o2)cc1`, the growth was 24% in the assay with SR leukemia; 54.4% in the assay with RPMI-8226 leukemia; 1.29% (active) in the assay with OVCAR-8 ovarian; 118% in the assay on OVCAR-5 ovarian; 101% in the assay on OVCAR-4 ovarian; 117% in the assay with SK-OV-3 ovarian. Further, the growth with IGROV1 ovarian was 102%; with OVCAR-3 ovarian, 84.7%; with HS 578T breast, 12.7%; in the assay on NCI/ADR-RES ovarian, 101%; with T-47D breast it was 97.8%; in the assay with BT-549 breast, -8.14% (active). For the same compound, the growth in the assay on MDA-MB-435 melanoma was 18.3%; in the assay on SW-620 colon it was 67.4%; with MCF7 breast, 55.3%; in the assay with HCT-116 colon, 69%; with HCC-2998 colon, 128%; with KM12 colon it was 36.4%. For the same compound, in the assay with MDA-MB-468 breast, the growth is 122%.
Regarding `C#CCN(C)CCCOc1ccc(N(C)C(=O)c2cc(C(C)C)c(O)cc2O)cc1Cl`, the growth in the assay with SR leukemia was -13.5% (active); with RPMI-8226 leukemia, 8.9% (active); in the assay with OVCAR-8 ovarian, 9.81% (active); in the assay with OVCAR-5 ovarian it was 29.4%; with OVCAR-4 ovarian, 36.1%; in the assay with SK-OV-3 ovarian, 16.2%. The growth was 11.4% in the assay on IGROV1 ovarian; 30.7% in the assay on OVCAR-3 ovarian; 26.3% with HS 578T breast; -5.62% (active) in the assay with NCI/ADR-RES ovarian; 11% in the assay with T-47D breast; 9.45% (active) in the assay on BT-549 breast. Besides, the growth in the assay on MDA-MB-435 melanoma was 4.66% (active); with SW-620 colon, 12.2%; in the assay on MCF7 breast, 7.62% (active); with HCT-116 colon, 7.57% (active); in the assay with HCC-2998 colon, -38.4% (active); with KM12 colon, 5.69% (active). In the assay with MDA-MB-468 breast, the growth is -30.8% (active).
Regarding `O=C(N/N=C/c1ccc(Cl)o1)c1[nH]c2ccc(Br)cc2c1-c1ccccc1`, the growth in the assay with SR leukemia is 7.2% (active); in the assay on RPMI-8226 leukemia it was 1.15% (active); with OVCAR-8 ovarian it was -56.7% (active); in the assay with OVCAR-5 ovarian, -24.9% (active); in the assay with OVCAR-4 ovarian it was -22.3% (active); in the assay with SK-OV-3 ovarian, 4.66% (active). The growth with IGROV1 ovarian was 5.37% (active); in the assay with OVCAR-3 ovarian, -11.3% (active); in the assay on HS 578T breast, 3.22% (active); in the assay with NCI/ADR-RES ovarian, -79% (active); in the assay with T-47D breast it was 29.8%; in the assay on BT-549 breast it was -25.9% (active). For the same compound, the growth in the assay on MDA-MB-435 melanoma is -47.9% (active); in the assay on SW-620 colon, -29.6% (active); with MCF7 breast, 1.67% (active); with HCT-116 colon, -56.1% (active); in the assay on HCC-2998 colon, -26% (active); in the assay with KM12 colon it was 2.65% (active). Moreover, the growth with MDA-MB-468 breast is -9.32% (active).
`NS(=O)(=O)c1ccc(Nc2nc(SCC(=O)c3ccc(F)cc3)nc3ccccc23)cc1`: the growth with SR leukemia was 19.6%; in the assay on RPMI-8226 leukemia it was 30.6%; with OVCAR-8 ovarian, 52.9%; in the assay on OVCAR-5 ovarian, 78.1%; with OVCAR-4 ovarian it was 37.3%; in the assay with SK-OV-3 ovarian, 67.3%. Besides, the growth with IGROV1 ovarian was 46.4%; in the assay with OVCAR-3 ovarian it was 47.1%; in the assay with HS 578T breast, 53.1%; in the assay with NCI/ADR-RES ovarian, 28.7%; in the assay with T-47D breast it was 19.5%; in the assay with BT-549 breast it was 44.2%. The growth with MDA-MB-435 melanoma was 0.411% (active); with SW-620 colon it was 50.5%; in the assay with MCF7 breast, 19.1%; with HCT-116 colon, 39%; in the assay on HCC-2998 colon it was 47.5%; in the assay with KM12 colon it was 19.4%. In the assay on MDA-MB-468 breast, the growth is 11.4%.
